# According to PubChem BioAssay:
# The source made the active and inactive calls.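 Rule for the calls, unless noted: active = NADPH fluorescence slope more negative than the mean of all samples by about 3 SD, 99.7% confidence; inactive = the rest.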
# Columns and labels:
# [1] = inhibitors of TNFa-induced NFkB p65 translocation, primary screen, imaging, HUVEC, MLSMR starter and 10KST1 sets (AID 438;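 active = inhibition above 20% together with a positive visual image hit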;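 note: compound added about 3h40 before a 20 min TNFalpha stimulation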;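 for inhibition: signal is the nuclear over cytoplasmic p65 intensity ratio per well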); settings: HUVEC TNFa-induced p65 nuclear translocation; cell count: measured here: nuclei count (cytotoxicity indicator), at 2.08 µM; inhibition: at 2 µM, stronger effect = higher value, 0% TNFa-plus-vehicle, 100% no-TNFa wells
# [2] = reduction of polyQ htt aggregates in cells – imaging, exon1htt(103Q)mCFP cells, high-content imaging, primary screen (AID 483;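 active = visual image review flags a hit and inhibition of aggregation exceeds 20%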;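 note: compound exposure lasted 3 days before fixation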;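 for nuclei count: percent of the per-plate median nuclei count of sample wells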); settings: exon1htt(103Q)mCFP cell line, aggregate imaging, at 2 µM; inhibition of aggregation: stronger effect = higher value; nuclei count: measured here: cell count, toxicity
# [3] = endothelial E-selectin expression blockers – imaging, HUVEC, immunofluorescence, MLSMR starter and 10KST1 sets, primary screen (AID 487;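 active = visually confirmed hit in the image check and inhibition above 20%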;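 for inhibition: signal is fraction of cell area covered by stained E-selectin grains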;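 for nuclei count: 100% = median nuclei count of all wells on the same plate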); settings: HUVEC TNFalpha-induced E-selectin immunofluorescence imaging, at 2 µM; inhibition: stronger effect = higher value; nuclei count: measured here: cell number, toxicity
# [4] = biological target: Voltage-gated potassium channel subunit beta-2 (Rattus norvegicus) (UniProt P62483); assay: inhibitors of rat Kvbeta2 reductase activity – biochemical, NADPH fluorescence, primary screen (AID 622;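 active = fluorescence slope higher than the sample average by over 3 SD, cut at about -0.22 in these data, passing the limit was not always enough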;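 note: slope of raw intensity against log time taken from 70 to 1610 s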); settings: recombinant KvBeta, 4-cyanobenzaldehyde reduction, at 10 µM, stronger effect = higher value
# Voltage-gated potassium channel subunit beta-2 (Rattus norvegicus), sequence (P62483 whole entry, looked up): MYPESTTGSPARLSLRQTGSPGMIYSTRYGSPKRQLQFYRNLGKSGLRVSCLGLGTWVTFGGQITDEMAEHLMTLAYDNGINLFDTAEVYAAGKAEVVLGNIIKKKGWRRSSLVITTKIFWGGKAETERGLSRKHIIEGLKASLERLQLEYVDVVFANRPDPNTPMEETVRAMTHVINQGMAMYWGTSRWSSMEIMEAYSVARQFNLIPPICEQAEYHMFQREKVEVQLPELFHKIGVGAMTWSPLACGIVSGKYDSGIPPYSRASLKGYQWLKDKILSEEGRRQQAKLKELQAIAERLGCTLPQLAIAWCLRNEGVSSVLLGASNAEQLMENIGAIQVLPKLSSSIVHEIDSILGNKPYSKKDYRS
# [5] = biological target: Voltage-gated potassium channel subunit beta-2 (Rattus norvegicus) (UniProt P62483); assay: enhancers of rat Kvbeta2 NADPH turnover – biochemical, NADPH fluorescence, primary screen (AID 623); settings: Recombinant KvBeta, NADPH fluorescence decrease slope, 10 min; at 10 µM; stronger effect = lower value;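 note: fluorescence intensity change per second fitted from 20 to 320 s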
# [6] = biological target: Alpha-2C adrenergic receptor (Homo sapiens) (UniProt P18825); assay: compounds altering alpha2C-coupled GIRK flux – cell-based, HEK293 alpha2C/GIRK1/2, thallium flux, primary screen (AID 624;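 active = fluorescence slope after compound addition differing from the mean of all screened samples at 99.7% confidence, in either direction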;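 note: slope of fluorescence ratio to pre-addition baseline per second over 15 to 24 s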); settings: thallium flux BTC fluorescence, at 10 µM, actives lie on both sides
# Alpha-2C adrenergic receptor (Homo sapiens), sequence (P18825 whole entry, looked up): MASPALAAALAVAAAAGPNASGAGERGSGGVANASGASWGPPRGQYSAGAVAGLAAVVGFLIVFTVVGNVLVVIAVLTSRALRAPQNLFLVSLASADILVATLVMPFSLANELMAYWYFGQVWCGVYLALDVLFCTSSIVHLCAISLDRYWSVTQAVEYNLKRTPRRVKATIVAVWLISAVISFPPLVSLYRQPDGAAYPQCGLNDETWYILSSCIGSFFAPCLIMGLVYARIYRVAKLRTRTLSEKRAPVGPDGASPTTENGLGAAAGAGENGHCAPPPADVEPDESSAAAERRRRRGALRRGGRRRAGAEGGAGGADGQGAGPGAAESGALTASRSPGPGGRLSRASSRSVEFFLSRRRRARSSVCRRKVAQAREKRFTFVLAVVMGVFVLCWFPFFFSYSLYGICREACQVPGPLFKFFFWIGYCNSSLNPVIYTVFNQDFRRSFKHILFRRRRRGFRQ
# [7] = blockers of RIG-like receptor reporter activation – cell-based, Sendai virus stimulus, luciferase, 10K MLSCN set, TLR/RLR signaling modifier project, primary screen (AID 602276;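 active = inhibition at or above 50% at 10 µM; inactive = inhibition below 50%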;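 note: firefly luciferase from ISG56 promoter only with Renilla not read in this screen; 0% = Sendai virus plus DMSO and 100% = medium plus DMSO without virus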); settings: HEK293 RL24 IRF3 luciferase reporter, at 10 µM, stronger effect = higher value
# [8] = TLR3 IRF3 reporter activation blockers – cell-based, poly I:C stimulus, luciferase, 10K MLSCN set, primary screen (AID 602277;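 active = inhibition of the reporter signal at or above 50%; inactive = inhibition below 50%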); settings: HEK293-TLR3 RL24 IRF3 luciferase reporter, at 10 µM, stronger effect = higher value
Structure (SMILES),cell count [1],inhibition [1],inhibition of aggregation [2],nuclei count [2] [%],inhibition [3],nuclei count [3] [%],fluorescence slope [4],NADPH fluorescence slope [5],slope [6],inhibition [7],inhibition [8]
N/C(=N/O)c1nc(N2CCCCC2)nc(N2CCCCC2)n1,640,-16.2% (inactive),-135% (inactive),53.7,-50.5% (inactive),81.9,-0.498 (inactive),8.9e-06 (inactive),0.00632 (inactive),8.03% (inactive),24.6% (inactive)
O=C(NCc1nnc(SCC(=O)N2CCC(Cc3ccccc3)CC2)o1)c1ccccc1F,574,-0.4% (inactive),4.4% (inactive),112,5.1% (inactive),110,-0.549 (inactive),-5.6e-05 (inactive),0.00657 (inactive),-4.5% (inactive),8.45% (inactive)
Cc1ccccc1NS(=O)(=O)c1cc(S(C)(=O)=O)ccc1Cl,552,7.7% (inactive),-3% (inactive),102,-43.9% (inactive),119,-0.436 (inactive),2.4e-05 (inactive),0.00562 (inactive),-5.83% (inactive),4.63% (inactive)
COc1ccc(N(CC(=O)NCCSC(C)(C)C)S(C)(=O)=O)c(OC)c1,387,-1.4% (inactive),12.9% (inactive),104,-18.2% (inactive),120,-0.537 (inactive),0.000155 (inactive),0.00708 (inactive),18.9% (inactive),20.9% (inactive)
COc1ccc(OCCOC(=O)c2cccs2)cc1,367,14.9% (inactive),-30.1% (inactive),100,-11.5% (inactive),112,-0.604 (inactive),7.3e-06 (inactive),0.00778 (inactive),-2.79% (inactive),4.6% (inactive)
COC(=O)c1cc2oc(C)cc2n1CC(=O)N(C)c1ccccc1,370,-0.4% (inactive),-4.7% (inactive),108,-67.6% (inactive),115,-0.347 (inactive),-4.4e-05 (inactive),0.00693 (inactive),9.76% (inactive),30.2% (inactive)
CCN(CC)CCOC(=O)c1c(C)oc2ccc(O)cc12,418,11.9% (inactive),-8.4% (inactive),74.1,30.6% (inactive),106,-0.5 (inactive),-8e-05 (inactive),0.00511 (inactive),8.25% (inactive),6.72% (inactive)
Cc1cc2cc(CCNC(=O)CC(C)C)c(=O)[nH]c2cc1C,633,-5.8% (inactive),15.1% (inactive),83.5,-40% (inactive),107,-0.595 (inactive),-2.7e-05 (inactive),0.00623 (inactive),-11.5% (inactive),-9.56% (inactive)
Cc1ccc2c(c1)NC(=O)C(CC(=O)NCCN(CC(C)C)CC(C)C)O2 (centres undefined),659,4.4% (inactive),7.8% (inactive),102,-11% (inactive),125,-0.584 (inactive),6e-06 (inactive),0.00608 (inactive),-16.7% (inactive),-6.31% (inactive)
O=C(CC(SCCO)c1ccc2c(c1)OCO2)c1ccco1 (centres undefined),538,-10.2% (inactive),-17.3% (inactive),114,-60.6% (inactive),128,-0.602 (inactive),-5.3e-06 (inactive),0.00625 (inactive),-31.1% (inactive),-69.6% (inactive)
Cc1cc(OCC(=O)N2CCCC2)cc(C)c1Cl,633,6.6% (inactive),3.4% (inactive),95,-128% (inactive),99.5,-0.601 (inactive),-7.6e-05 (inactive),0.00573 (inactive),4.42% (inactive),-0.933% (inactive)
CC(=O)c1ccc(-n2nnnc2SCC(=O)N2CCc3ccccc3C2)cc1,434,-12.9% (inactive),12.1% (inactive),104,0% (inactive),93.6,-0.51 (inactive),2.1e-05 (inactive),0.0053 (inactive),2.55% (inactive),5.8% (inactive)
NC(=O)COC(=O)CNC(=O)c1ccc(Cl)cc1,450,11.7% (inactive),4.1% (inactive),106,20.5% (inactive),111,-0.521 (inactive),-1.3e-05 (inactive),0.00666 (inactive),18.5% (inactive),17.3% (inactive)
Cc1nc(NCc2ccc3c(c2)OCO3)c2oc3ccccc3c2n1,292,12.8% (inactive),-3.5% (inactive),105,44.7% (inactive),101,-0.516 (inactive),2.5e-05 (inactive),0.00488 (inactive),4.64% (inactive),-12% (inactive)
